# According to PubChem BioAssay AID504462 (Sanford-Burnham Center for Chemical Genomics, 2011):
# About 1,700 (0.5%) of roughly 340,000 compounds were called active. No stated cut-off is given here; in the data, active means inhibition above about 40%; inactive means the rest. The sample as a whole holds a higher share of actives than the screen did.
# Molecular target: Cysteine protease ATG4B (Homo sapiens) (UniProt Q9Y4P1)
# Experiment: blockers of ATG4B cysteine protease activity – biochemical, fluorescence, uHTS, primary screen (AID 504462)
# Details: ATG4B cleavage of LC3-PLA2, NBD-HPC fluorescence, 1 h; at 8.33 µM; hits give high values
# Sequence of Cysteine protease ATG4B (Homo sapiens) (Q9Y4P1 whole entry, looked up): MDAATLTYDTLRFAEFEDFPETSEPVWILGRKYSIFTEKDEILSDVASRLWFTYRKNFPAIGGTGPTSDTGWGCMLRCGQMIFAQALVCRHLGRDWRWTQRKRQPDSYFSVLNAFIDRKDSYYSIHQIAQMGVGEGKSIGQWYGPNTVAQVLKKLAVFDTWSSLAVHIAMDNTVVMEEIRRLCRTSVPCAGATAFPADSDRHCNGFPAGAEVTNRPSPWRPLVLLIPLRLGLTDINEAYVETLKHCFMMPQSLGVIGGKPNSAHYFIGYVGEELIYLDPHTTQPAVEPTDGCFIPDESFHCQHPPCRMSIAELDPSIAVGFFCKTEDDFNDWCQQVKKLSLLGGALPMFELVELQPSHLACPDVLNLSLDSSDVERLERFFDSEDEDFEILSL
row,SMILES,inhibition
1,COc1cccc(Cn2cc(/C=N/NC(=O)c3cc(O)cc(O)c3)c3ccccc32)c1,47.7% (active)
2,O=[N+]([O-])/C=C/c1ccc2c(ccn2Cc2ccccc2)c1,5.14% (inactive)
3,Cc1cccc(OC(=O)c2sc3ncn(C)c(=O)c3c2C)c1,-3.95% (inactive)
4,COc1ccc(C)cc1S(=O)(=O)N(CC(=O)Nc1cccc([N+](=O)[O-])c1)c1ccc(C)cc1,88.8% (active)
5,CC1CCN(C(=O)c2ccc(CSc3ccc(Cl)cc3)cc2)CC1,44% (active)
6,COc1ccc(/C=C2/CCCc3ccccc3C2=O)cc1,42.3% (active)
7,Cc1cnc(C(=O)N2CCCC(N3CCN(c4ccccc4F)CC3)C2)cn1 (centres undefined),8.65% (inactive)
8,O=C(c1cnn(-c2ccc(Cl)cc2)c1)c1ccccc1O,14.8% (inactive)
9,CC1(C)Cc2cccc(OCC(=O)Nc3nccs3)c2O1,-9.2% (inactive)
10,N#CCC(=O)N/N=C/c1cn(Cc2ccc3ccccc3c2)c2ccccc12,-9.5% (inactive)
11,CCNC(=O)c1ccc(OCC(=O)Nc2ccc(F)cc2)c(OC)c1,2.31% (inactive)
12,Cc1ccc(C(=O)OC2=CC(=O)CC(C)(C)C2)cc1,-11.7% (inactive)
13,Cc1ccc(S(=O)(=O)N(CC(=O)Nc2cccc([N+](=O)[O-])c2)Cc2ccc(Cl)cc2)cc1,75.6% (active)
14,CCN(CC(=O)Nc1c(F)cccc1F)C(=O)c1ccc(-c2ccccc2)cc1,4.11% (inactive)
15,Nc1nc(SCC(=O)NCCN2CCOCC2)nc2sc3c(c12)CCC3,-9.91% (inactive)
16,Cc1ccccc1N1CCN(C2CCCN(C(=O)c3ocnc3C)C2)CC1 (centres undefined),4.49% (inactive)
17,O=C(CNC(=O)c1ccc(Br)o1)NCC1CCCO1 (centres undefined),-6.66% (inactive)
18,CC(=O)c1c(N2CCOCC2)nc(=S)n(Cc2ccccc2)c1C,-2.2% (inactive)
19,COc1ccccc1C1=Nc2cccc3cccc(c23)N1,12.2% (inactive)
20,C=CCN1C=C2C(=O)C(C)(OC(=O)CCc3ccccc3)C(=O)C=C2C=C1c1ccc(C#N)cc1 (centres undefined),-3.06% (inactive)
21,CN1CCN(Cc2nc3cc(NC(=O)COc4ccc([N+](=O)[O-])cc4)ccc3n2C)CC1,-4.73% (inactive)
22,Cc1ccc(CNC(=O)CCN2C(=O)[C@@H]3Cc4ccccc4CN3C2=O)cc1,2.31% (inactive)
23,Cc1c(Cl)c([N+](=O)[O-])nn1CCCC(=O)NC(C)c1ccccc1 (centres undefined),19.6% (inactive)
24,CCc1ccc2c(c1)C1(NN=C(c3ccccc3)S1)C(=O)N2 (centres undefined),12.8% (inactive)

row,SMILES,inhibition
1,COC(=O)[C@@H](NC(=O)NCc1cccc(OC)c1)C(C)C,-0.62% (inactive)
2,CCn1c2c(c3ccc(OC)cc31)CCCC2=O,-3.83% (inactive)
3,Cc1cccc(C(=O)N2CCc3c([nH]c4ccccc34)C2CC(C)C)n1 (centres undefined),-9.03% (inactive)
4,COc1ccc(NC(=O)CC2SC(N3CCCCC3)=NC2=O)cc1OC (centres undefined),-1.9% (inactive)
5,NC(=O)c1sc2nc3c(c(-c4ccccc4)c2c1N)CCC3,42.3% (active)
6,CCc1nc(N2CCN(C(C)=O)CC2)c2c3c(sc2n1)CCCC3,45.4% (active)
7,Oc1c(Cl)cc(Cl)c(Cl)c1Cc1c(O)c(Cl)cc(Cl)c1Cl,87.4% (active)
8,Cc1sc2nc(CC(N)=O)[nH]c(=O)c2c1-c1ccccc1,5.21% (inactive)
9,C#CCOc1ccc(/C=C2/C(=O)NN(c3ccccc3)C2=O)cc1OC,3.6% (inactive)
10,CC(=O)c1ccc(S(=O)(=O)NCc2nnnn2-c2ccccc2)cc1,-3.36% (inactive)
11,CC(C)CCNC(=O)Cn1c(=O)oc2cc(S(=O)(=O)N3CC(C)CC(C)C3)ccc21 (centres undefined),-3.27% (inactive)
12,NC(=O)CSc1nnc(NC(=O)c2ccc3ccccc3c2)s1,5.71% (inactive)
13,CN(c1ccccc1)S(=O)(=O)c1cccc(NC(=O)Cc2ccc(Cl)cc2)c1,-14.9% (inactive)
14,O=S(=O)(c1ccc(F)cc1)N1CCN(C(=S)NCc2ccco2)CC1,0.75% (inactive)
15,Cc1ccc(-c2ccc(=O)n(Cc3ccc(F)cc3Cl)n2)cc1,17.9% (inactive)
16,CCCCCc1c(C)nc(N2CCN(Cc3ccc4c(c3)OCO4)CC2)[nH]c1=O,-0.63% (inactive)
17,CCCCn1c(N)c(N(CC(C)C)C(=O)CSc2ccc([N+](=O)[O-])cc2)c(=O)[nH]c1=O,8.17% (inactive)
18,CCCc1nc2sc3c(c2c(=O)n1NC(=O)CCCl)CCCC3,10.3% (inactive)
19,CS(=O)(=O)N(Cc1ccccc1Cl)c1ccc(C(=O)NCc2cccnc2)cc1,-9.46% (inactive)
20,COc1ccc2c(c1)CCc1c(C(=O)N3CCCC3)noc1-2,-6.35% (inactive)
21,Cc1ccc(C)c(-n2cc(CN3CCN(C(=O)c4ncn[nH]4)CC3)c(-c3ccccc3)n2)c1,2.98% (inactive)
22,CC(C)CCNC(=O)C1CCCN(S(=O)(=O)c2ccc(F)cc2)C1 (centres undefined),0.97% (inactive)
23,Cc1ccc(-c2nnn(CC(=O)N(CCO)C(C(=O)NC(C)(C)C)c3ccncc3)n2)cc1 (centres undefined),3.82% (inactive)
24,O=C(O)CCn1cc(/C=C/C(=O)c2ccc(Cl)cc2)c(-c2cccc(Br)c2)n1,53.3% (active)

row,SMILES,inhibition
1,O=C(c1cn2ccccc2n1)N1CCc2c([nH]c3ccccc23)C1c1ccccn1 (centres undefined),-13.7% (inactive)
2,CCN1CCN(C(C(=O)NC2CCCC2)c2cc3c(cc2[N+](=O)[O-])OCO3)CC1 (centres undefined),-0.97% (inactive)
3,CCCc1[nH]nc2c1C(c1ccc(OC(=O)c3ccco3)cc1)C(C#N)=C(N)O2 (centres undefined),69.2% (active)
4,COc1ccc(CNC(=O)CCCn2nc(C)c([N+](=O)[O-])c2C)cc1,4.24% (inactive)
5,COc1ccc(/C=N/n2nnnc2N)cc1OC,4.77% (inactive)
6,Cc1cc(C(=O)N/N=C/c2ccc(O)c([N+](=O)[O-])c2)c(C)n1-c1ccc(F)cc1,23.4% (inactive)
7,Cc1nc2sc3c(c2c(=O)n1NC(=O)CCl)CCCC3,-3.09% (inactive)
8,COc1ccccc1CNC(=O)COC(=O)c1cccs1,0.37% (inactive)
9,CC(=O)N1CCN(C(=O)c2cc(-c3ccc(Cl)s3)nc3ccccc23)CC1,2% (inactive)
10,Cc1cccc(OCCC(=O)OCc2csc(CC(=O)Nc3ccccc3C)n2)c1,-6.31% (inactive)
11,Cc1cccc(C)c1-n1c(C)cc(/C=C2\C(=O)NN(c3ccccc3)C2=O)c1C,50.9% (active)
12,O=C1/C(=C/c2cccs2)CCc2ccccc21,15.7% (inactive)
13,O=C(c1ccncc1)N1CCN(S(=O)(=O)c2cccc([N+](=O)[O-])c2)CC1,-1.28% (inactive)
14,O=C(CSc1nc2ccccc2[nH]1)N/N=C/C=C\c1ccccc1[N+](=O)[O-],7.51% (inactive)
15,Cc1nc2ccccc2c(-c2ccccc2)c1C(=O)c1ccccc1,80% (active)
16,Cc1nn(Cc2ccccc2Cl)c(C)c1NC(=O)Cn1nc([N+](=O)[O-])c(Cl)c1C,-0.32% (inactive)
17,Cc1ccc(S(=O)(=O)N(C)CC(=O)NCC(c2ccc(F)cc2)N2CCOCC2)cc1 (centres undefined),-5.42% (inactive)
18,CSc1ccccc1C(=O)NCc1ccccc1,5.57% (inactive)
19,CCOc1ccc2c(c1)C(c1ccc(C)cc1)=NNC(c1ccc(C)cc1)=N2,65.9% (active)
20,Cc1cccc(C(=O)N2CCN(S(=O)(=O)N3CCCCC3)CC2)c1,0.43% (inactive)
21,Cc1c(Cl)cccc1NC(=O)NCCCN1CCCC1=O,2.74% (inactive)
22,CSCCC(NS(=O)(=O)c1ccc2c(c1)oc(=O)n2C)C(=O)NCc1ccccc1 (centres undefined),-9.32% (inactive)
23,S=C(NCc1ccc2c(c1)OCO2)NCc1ccco1,7% (inactive)
24,CCc1ccccc1NC(=O)CCOc1ccccc1,-0.7% (inactive)

row,SMILES,inhibition
1,Cc1c(Cl)cccc1NC(=S)NCc1ccc2c(c1)OCO2,57.9% (active)
2,Cc1cc(C)nc(-n2ncc3c2CC(c2ccc(C(C)C)cc2)CC3=O)n1 (centres undefined),-17.4% (inactive)
3,N#CCN(C(=O)COC(=O)C1CC2CCCC(C1)C2=O)c1ccccc1 (centres undefined),1.42% (inactive)
4,CN(C(=O)c1cccc(NC(=O)Cc2ccc(NC(=O)C3CCN(C(=O)C4CCCCC4)CC3)cc2)c1)C1CCC1,-6.18% (inactive)
5,CC(Sc1nnc(-c2ccccc2F)n1C1CC1)C(N)=O (centres undefined),-8.94% (inactive)
6,O=C(NCCS(=O)(=O)N1CCN(c2ccccc2F)CC1)c1ccc(Br)o1,-9.9% (inactive)
7,CCC(C)N(C(=O)COC(=O)C1C(C(=O)OC)=C(C)NC(C)=C1C(=O)OC)C1CCS(=O)(=O)C1 (centres undefined),-4.18% (inactive)
8,CCc1ccc(N2CC(C(=O)Nc3ccc(S(=O)(=O)Nc4nccs4)cc3)CC2=O)cc1 (centres undefined),-16.4% (inactive)
9,CCCc1[nH]nc2c1C(c1ccc(Br)s1)C(C#N)=C(N)O2 (centres undefined),-2.42% (inactive)
10,CCOC(=O)c1ccc(-n2c(CCC(=O)O)ccc2-c2ccccc2)cc1,9.28% (inactive)
11,O=C(c1ccc(Cl)c([N+](=O)[O-])c1)N1CCN(c2ccccc2)CC1,-2.12% (inactive)
12,CN(CC(=O)NCc1ccc(Cl)cc1)S(=O)(=O)c1cccs1,-5.56% (inactive)
13,CCS(=O)(=O)C1=NSC2=NC(=O)/C(=C\c3ccc(OS(=O)(=O)c4ccccc4)cc3)C(=N)N21,43.1% (active)
14,CN(c1ccc(OCC(=O)NC2=NCCS2)cc1)S(=O)(=O)c1ccc(F)cc1,-9.32% (inactive)
15,COc1cccc(N2C(=O)CN(Cc3ccccc3)C2=S)c1,25.8% (inactive)
16,COc1ccc(/C=C2\SC(=O)N(CCC(=O)NC3CCS(=O)(=O)C3)C2=O)cc1 (centres undefined),5.85% (inactive)
17,O=C(COC(=O)/C(=C/c1cccs1)c1cccs1)NCc1ccccc1Cl,56% (active)
18,O=C(c1noc2c1CCCC2)N1CCc2ccccc2C1,0.28% (inactive)
19,O=C(N/N=C/c1coc2ccccc2c1=O)c1cc2ccccc2o1,61.1% (active)
20,Cc1ccc(CNC(=O)c2ccccc2CCc2ccccc2)cc1,46.1% (active)
21,O=C(COc1ccc(S(=O)(=O)NCc2ccccc2)cc1)N1CCOCC1,0.8% (inactive)
22,CCc1ccccc1NC(=S)Nc1cc(OC)c(NC(=O)C(C)C)cc1OC,3.4% (inactive)
